Reference: article PMC7819943, “Rice protein-binding microarrays: a tool to detect cis-acting elements near promoter regions in rice”
Whole data set: some 35,000 sequences, median “fluorescence intensity (a.u.)” near 10,000, cut for the highest 2% near 52,000. Only a selection was taken, and the highest values are over-represented in it overall.

These sequences were tested against T1, OsWOX13 (Oryza sativa, UniProt Q5QMM3 1-267) (assay: protein-binding microarray (RPBM); PBS, 2% BSA, 51.3 ng/ul salmon testes DNA, 50 uM zinc acetate, 200 nM TF, 25 C, 1 h; high values mean tight binding). Conditions: protein: recombinant; tags: N-terminal polyhistidine and DsRed monomer fusion (pET32a); label: CyDye5-dUTP incorporated in the synthesized complementary strand; 3' TTTTT single-stranded linker to array surface; dsDNA, one strand shown.
T1 sequence: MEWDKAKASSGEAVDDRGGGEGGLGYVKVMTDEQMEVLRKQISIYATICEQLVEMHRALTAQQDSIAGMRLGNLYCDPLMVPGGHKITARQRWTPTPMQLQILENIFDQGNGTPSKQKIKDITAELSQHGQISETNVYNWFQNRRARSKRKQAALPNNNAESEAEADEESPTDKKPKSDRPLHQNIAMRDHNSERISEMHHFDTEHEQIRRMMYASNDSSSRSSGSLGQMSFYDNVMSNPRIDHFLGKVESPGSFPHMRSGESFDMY
Summary of the method: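 Using Ni–NTA, transcription factors fused N-terminally to polyhistidine and DsRed were purified after expression in E. coli BL21-CodonPlus. These were incubated at 200 nM with a blocked, double-stranded custom Agilent array for 1 h at 25 °C in a buffer containing 50 µM zinc acetate, and the array was washed. The binding signal is per-feature fluorescence intensity (arbitrary units) on an Axon 4000B scanner.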

Sequence | binding signal
TGGGATTGGGAAATAAATGAAGGGTTAGGATTAAATGGAACGGAGTCACCTAGTGCAG | 24100 fluorescence intensity (a.u.)
CTAACTCAATGATTAAAATCTCGCCAGATCCCTCCTGCGTCGGAGTCACCTAGTGCAG | 16700 fluorescence intensity (a.u.)
AGTATAATTATGTTTAGAATGGATTAATTGTAATGTAAAGCGGAGTCACCTAGTGCAG | 38600 fluorescence intensity (a.u.)
TGAGCTATTAGATTGGTTATAGATGAATTGAAGTTAGTAGCGGAGTCACCTAGTGCAG | 14100 fluorescence intensity (a.u.)
ACGTTGATTAGTTAGTACTAACCTACTCCTACGTGTTAACCGGAGTCACCTAGTGCAG | 30400 fluorescence intensity (a.u.)
ATGAAAGATTGATATGTTGACATGTTCACAGATGAACTTACGGAGTCACCTAGTGCAG | 17200 fluorescence intensity (a.u.)
ACGTAATTATAATTTATTTTATTATGAGTTGTTTTATCACCGGAGTCACCTAGTGCAG | 37000 fluorescence intensity (a.u.)
TGATGATTTAACTGTGTTGCATGAATTCATTCCTATTTGACGGAGTCACCTAGTGCAG | 29500 fluorescence intensity (a.u.)
CTTTATTGATAGGATAAAATTGTTACATCGTTTACCAGATCGGAGTCACCTAGTGCAG | 52600 fluorescence intensity (a.u.)
ATATAATTAAATGATTAATTAATTAGTACCGTTTTACTTGCGGAGTCACCTAGTGCAG | 65500 fluorescence intensity (a.u.)
TGAATATGTCCCAAATTAATTGTCACAATGGAGTACTAATCGGAGTCACCTAGTGCAG | 3200 fluorescence intensity (a.u.)
TCCCATTGATTTGATCCAGCTAATTAATTAATTCGATCCACGGAGTCACCTAGTGCAG | 49900 fluorescence intensity (a.u.)
AAATAACTGGTGGATATTTGTACGCTGCCCCTGAGGAACTCGGAGTCACCTAGTGCAG | 3900 fluorescence intensity (a.u.)
TAGAATAAATTGATTTAATTAAATGTAACATTAAATATATCGGAGTCACCTAGTGCAG | 10100 fluorescence intensity (a.u.)
TCCACTTGGGTGATTAGAATCTGTCTTCCCTGTTTTAAGCCGGAGTCACCTAGTGCAG | 7670 fluorescence intensity (a.u.)
AGGACTACTATAATTGCAACTGAAATAAAACCTTGGCTTGCGGAGTCACCTAGTGCAG | 5450 fluorescence intensity (a.u.)
GAGATCACATTAACTAATTGATTAACTAATTACTTCATCCCGGAGTCACCTAGTGCAG | 29600 fluorescence intensity (a.u.)
GGATAATGATTTGACATTGATTGCGGTCTCGTTATTTTCTCGGAGTCACCTAGTGCAG | 59500 fluorescence intensity (a.u.)
TGTAATAGTGGGTTAATTAATTAGCTTGCCAGCTTCAGGGCGGAGTCACCTAGTGCAG | 21900 fluorescence intensity (a.u.)
AAACTTCATTTAGTAGATTGATTTTCTTAACCGAATATAGCGGAGTCACCTAGTGCAG | 9560 fluorescence intensity (a.u.)
TAGATACGAAAATTAATTGGAATTTTGGATTTGGATGGGACGGAGTCACCTAGTGCAG | 24500 fluorescence intensity (a.u.)

Sequence | binding signal
TAATTTAATTTAATTACCTCCCTAATCACTCTCGCTCGCTCGGAGTCACCTAGTGCAG | 46200 fluorescence intensity (a.u.)
CGGATTAATTAGGCTTAATAAATTCATCTCGCAGTTTCCTCGGAGTCACCTAGTGCAG | 50800 fluorescence intensity (a.u.)
GGTTCAACGGTACCCTTGATTGCTATAGAGAGTGATATATCGGAGTCACCTAGTGCAG | 4670 fluorescence intensity (a.u.)
TGGTGATAATGTCATTCTGTTATTACAGAGGTCAACGTGTCGGAGTCACCTAGTGCAG | 3410 fluorescence intensity (a.u.)
ATCTGATTGATACAGTACTTATTCACTGGAGTAGTATTTCCGGAGTCACCTAGTGCAG | 40800 fluorescence intensity (a.u.)
TACCCATCTTCCATTGACAGACAATTGGGCCCCACTCCGCCGGAGTCACCTAGTGCAG | 7450 fluorescence intensity (a.u.)
AAACTAAATTTAGACAGGAGTTCAGGTGATGAGTCAATGGCGGAGTCACCTAGTGCAG | 36800 fluorescence intensity (a.u.)
ATTGGTCCATTAGCACGTGATTAATTAAGTATTTGCTATTCGGAGTCACCTAGTGCAG | 11200 fluorescence intensity (a.u.)
CCCTAATTATGGTACGTGTTGATCGTGCCACTTCTTCCTCCGGAGTCACCTAGTGCAG | 39500 fluorescence intensity (a.u.)
CCATTAATTAATTAACCTGCAGCCTCAATTATTTGGTCTCCGGAGTCACCTAGTGCAG | 57600 fluorescence intensity (a.u.)
CCTAATTAGTCCATGATTAGTCATAAGTACTACAATAACCCGGAGTCACCTAGTGCAG | 33900 fluorescence intensity (a.u.)
CTAAATTTGTAATTGTAATGTACTACTTTAATCCTTCGTACGGAGTCACCTAGTGCAG | 53100 fluorescence intensity (a.u.)
GGATTTGATCGATTGGATTTCGATTTGGCCCGCGATTTGGCGGAGTCACCTAGTGCAG | 4010 fluorescence intensity (a.u.)
GCTATAAAATTGACTATAATTGATTTGGAGCCGGTAGTTGCGGAGTCACCTAGTGCAG | 63600 fluorescence intensity (a.u.)
TACACGAGATTGGAGGCACTAGGCCTCAGTACATGGCACGCGGAGTCACCTAGTGCAG | 3870 fluorescence intensity (a.u.)
ATTAGATTGACTATAGATGAATTGAAGACAGTAGTGGGCTCGGAGTCACCTAGTGCAG | 49500 fluorescence intensity (a.u.)
CAAGATAATTACAAGTTTATAAAACAAACTACTACAGGGACGGAGTCACCTAGTGCAG | 27200 fluorescence intensity (a.u.)
ACGAATCTAATGAGCCTAATTAATCCATGATTAGCCTATGCGGAGTCACCTAGTGCAG | 21200 fluorescence intensity (a.u.)
TGTTTGCGATTGATTTGTACTACACAGTGGGTGCTTCTCCCGGAGTCACCTAGTGCAG | 35300 fluorescence intensity (a.u.)
TATAATTTAAATTTAACTAAATTAATGGTATTACAGATGTCGGAGTCACCTAGTGCAG | 58500 fluorescence intensity (a.u.)
GTGATTGATTCGATTGATTGCCGCATCCACAGTTCTTTTCCGGAGTCACCTAGTGCAG | 54700 fluorescence intensity (a.u.)

Sequence | binding signal
TCATGCAGTAATTAATCAGTGACAGTGAACCTTGTTAGTACGGAGTCACCTAGTGCAG | 17400 fluorescence intensity (a.u.)
CTCCCAAGTAAATGATTTGAAATACCCGATCTAATTATTACGGAGTCACCTAGTGCAG | 3180 fluorescence intensity (a.u.)
CATTGGAATTGATGATCACATTATACATGGATTTGACCCACGGAGTCACCTAGTGCAG | 30600 fluorescence intensity (a.u.)
ATTTCTTTAATTAATTAATTAATTAACATATATATCCCTTCGGAGTCACCTAGTGCAG | 60600 fluorescence intensity (a.u.)
TGTGATGTATTTGATTTATGATGTATTTATTTGTGTGTATCGGAGTCACCTAGTGCAG | 20700 fluorescence intensity (a.u.)
TAGTGTAATTTAACACTTAATTAGCCACATTTGTTACACACGGAGTCACCTAGTGCAG | 61900 fluorescence intensity (a.u.)
TTAATTAATAATATGTTAATGATTTTCTCATCTTACCTTACGGAGTCACCTAGTGCAG | 13400 fluorescence intensity (a.u.)
ATTATTTGATTGTGGTTTAATTGTTGGTGCAACAGGGTTACGGAGTCACCTAGTGCAG | 47900 fluorescence intensity (a.u.)
TTGACTATAATTGATTTGGATAGTTGGCTATAATAAACCTCGGAGTCACCTAGTGCAG | 54500 fluorescence intensity (a.u.)
AATGTTTTAATCACATTGATTAGCAACTAATTAATCTTAGCGGAGTCACCTAGTGCAG | 47100 fluorescence intensity (a.u.)
TTAAATTTTCTATATAAATCTATTCAAATCTGCATAAATGCGGAGTCACCTAGTGCAG | 3870 fluorescence intensity (a.u.)
GTTGCTAAATTTTAGTTATTACTGTGCAGTTGCCAAATTTCGGAGTCACCTAGTGCAG | 4010 fluorescence intensity (a.u.)
AAGTGTTTGTAATTACTAAAATTTTGACATGAATTCAAATCGGAGTCACCTAGTGCAG | 8700 fluorescence intensity (a.u.)
TTATGACCGGTTTTGATTAGTTAAGAGACGCCAGATATCTCGGAGTCACCTAGTGCAG | 14300 fluorescence intensity (a.u.)
ACAATGATTGATTAATGTTTGATAGTAACAGCCATGAGAGCGGAGTCACCTAGTGCAG | 58800 fluorescence intensity (a.u.)
GATGGTCTATTAGTCCGTGATTAATTAAGTATTAGCTATTCGGAGTCACCTAGTGCAG | 8910 fluorescence intensity (a.u.)
ATATAATTACAATACAATCGTAGTGTAATTACACTGTAACCGGAGTCACCTAGTGCAG | 14800 fluorescence intensity (a.u.)
AAGGAAAATTAATAGCATACAGGCATGCATTTACGTACTTCGGAGTCACCTAGTGCAG | 5500 fluorescence intensity (a.u.)
AATCCATAATTAGAGAATGTTTACTGTAGCATCACATAGGCGGAGTCACCTAGTGCAG | 15900 fluorescence intensity (a.u.)
TTTGTTGCTTTACTTGGGAGATTGATCGCTAAACGAGTCACGGAGTCACCTAGTGCAG | 3150 fluorescence intensity (a.u.)
ACATATCTTAAGATTGATGAAGTCACCACGAACGCCTCGCCGGAGTCACCTAGTGCAG | 11700 fluorescence intensity (a.u.)
